The panel holds about 79,000 compounds, 15% with a hit somewhere; the sample as a whole holds those more often. No stated cut-off is given here; in the data, active means growth inhibition above about 70%; inactive means the rest.
Tests used:
[1] = NCI Yeast Anticancer Drug Screen. Data for the rad50 strain (AID 155);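 further: 0% = growth of vehicle-only cultures of the same strain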; conditions: S. cerevisiae rad50 strain growth inhibition; at 50.0 µM; stronger effect = higher value
Summary of the method: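 Readout: growth inhibition relative to vehicle-treated cultures. Compound exposure was carried out in a genetically defined yeast strain deficient in DNA damage repair.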

[2] = NCI Yeast Anticancer Drug Screen. Data for the mec2-1 strain (AID 157); conditions: S. cerevisiae mec2-1 strain, at 50.0 µM, stronger effect = higher value
Summary of the method: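 Test agents were screened against the mec2-1 yeast strain, with defined DNA repair or cell cycle alteration. Growth was scored as inhibition against vehicle-only controls.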

[3] = NCI Yeast Anticancer Drug Screen. Data for the sgs1 mgt1 strain (AID 161);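 further: 0% = growth of cultures given vehicle only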; conditions: S. cerevisiae sgs1 mgt1 strain, at 50.0 µM, stronger effect = higher value
Summary of the method: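 Inhibition of yeast growth, normalised to vehicle-treated controls, is reported for a strain bearing genetic alterations in DNA damage repair.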

[4] = NCI Yeast Anticancer Drug Screen. Data for the cln2 rad14 strain (AID 165);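 further: 0% = growth equal to vehicle treated cultures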; conditions: S. cerevisiae cln2 rad14 strain, at 50.0 µM, stronger effect = higher value
Summary of the method: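 Growth of compound-exposed yeast (cln2 rad14 genotype) measured and expressed as inhibition relative to vehicle.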

[5] = NCI Yeast Anticancer Drug Screen. Data for the bub3 strain (AID 167); conditions: S. cerevisiae bub3 mutant strain, at 50.0 µM, stronger effect = higher value
Summary of the method: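 Readout: yeast growth inhibition, expressed relative to vehicle-only wells. The test organism is a mutant strain from a panel with lesions in DNA repair or checkpoint genes.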

[6] = NCI Yeast Anticancer Drug Screen. Data for the mlh1 rad18 strain (AID 175); conditions: S. cerevisiae mlh1 rad18 strain growth inhibition; at 50.0 µM; stronger effect = higher value
Summary of the method: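 In this whole-cell yeast screen, a strain with altered DNA damage repair is challenged with compound, and its growth is measured against matched vehicle-treated controls.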

Measured: growth inhibition

CC(C)c1nc2c(c(=O)o1)CCS2
inactive: [1] -5.5% | [2] -5.75% | [3] -7.9% | [4] -8.1% | [5] -1.4% | [6] -11.9%

O=C1C2ON3c4ccccc4C(=O)C3(c3ccccc3)C2C(=O)N1c1ccccc1 (stereo not given)
inactive: [1] -40.9% | [2] -31.3% | [3] -63% | [4] -14.3% | [5] -37% | [6] -49%

O=C(Nc1ccccc1)c1cc(S(=O)(=O)n2cc[nH]c2=O)c(S)cc1Cl
inactive: [1] 9.5% | [2] 3.6% | [3] 5.1% | [4] -5.1% | [5] 2.65% | [6] 13.2%

CC(C)C(=O)Oc1cc2c(=O)oc3c(OC(=O)C(C)C)c(OC(=O)C(C)C)cc4c(=O)oc(c1OC(=O)C(C)C)c2c34
inactive: [1] 40.1% | [2] 12.6% | [3] 25.6% | [4] 13.7% | [5] 31.6% | [6] 48.5%

O=C1CSC(=S)N1c1cccc(F)c1
inactive: [1] 32.1% | [2] -10.6% | [3] 2.1% | [4] -27.2% | [5] -18.1% | [6] 3.65%

O=C(OC1COC(OC(=O)c2ccc([N+](=O)[O-])cc2)C(OC(=O)c2ccc([N+](=O)[O-])cc2)C1OC(=O)c1ccc([N+](=O)[O-])cc1)c1ccc([N+](=O)[O-])cc1 (stereo not given)
inactive: [1] -6.15% | [2] 1.65% | [3] -9.9% | [4] -16.9% | [5] -1.3% | [6] 4.3%

COc1cc(C(C)Cl)ccc1OC(=O)c1ccccc1 (stereo not given)
inactive: [1] 10.8% | [2] -5% | [3] 3.95% | [4] -10.2% | [5] 12.2% | [6] 4.5%

CCCCOC(=O)c1ccc(O)cc1.[Zn+2]
inactive: [1] -31.1% | [2] -11.6% | [3] -16.6% | [4] -41.9% | [5] -22.4% | [6] -35.4%

CCOC(=O)NC(CI)(c1ccccc1)c1ccccc1
inactive: [1] 20.9% | [2] 10.2% | [3] 3.55% | [4] 7.2% | [5] -0.25% | [6] 14.6%

C=CC(C)(CCC=C(C)C)OC(C)=O (stereo not given)
inactive: [1] 27.6% | [2] 5.75% | [3] 14.7% | [4] 1.9% | [5] 23.9% | [6] 34.7%

CC(C)N(CC(=O)NC(=O)c1ccccc1)C(C)C
inactive: [1] -2.85% | [2] -6.45% | [3] -3.55% | [4] -32.9% | [5] 0.05% | [6] -2.6%

CNc1nc(Cl)cc2nc(Cl)cn12
inactive: [1] -2.15% | [2] 15.8% | [3] -18.6% | [4] -12.1% | [5] 8.3% | [6] 4.55%

COC(=O)OC/C=C\COC(=O)OC
inactive: [1] 5.8% | [2] -4.05% | [3] -13.6% | [4] -11.4% | [5] 4.55% | [6] 13.6%

CSc1ccc(C(N)=O)cn1
inactive: [1] -1.2% | [2] -12.2% | [3] -7.05% | [4] -36% | [5] -22.1% | [6] 1.15%

N#CC(N)=NC1CCC(C2CCC(O)CC2)CC1 (stereo not given)
inactive: [1] 6.65% | [2] 2.4% | [3] -6.25% | [4] -1.3% | [5] 16.1% | [6] 10.7%

c1ccc(OCCSCCCCCCCCCCSCCOc2ccccc2)cc1
inactive: [1] -5.85% | [2] -11.8% | [3] -25.6% | [4] -12.6% | [5] -28.6% | [6] -24.5%

NC(Cc1cccc([N+](=O)[O-])c1)C(=O)O (stereo not given)
inactive: [1] -57.8% | [2] -29.5% | [3] -35.2% | [4] -48.3% | [5] 13.3% | [6] -3.8%

C/C(=N/O)c1ccc(C(F)(F)F)cc1
inactive: [1] -5.25% | [2] -15.6% | [3] -18.8% | [4] -17.9% | [5] -48.5% | [6] -2.15%

CC1(C)Cc2cccc(OC(=O)NO)c2O1
inactive: [1] -0.65% | [2] 24.4% | [3] 0.45% | [4] -37.8% | [5] -3.1% | [6] 9%

Nc1c(Cl)cc2c(c1Br)Cc1cc(F)ccc1-2
inactive: [1] -0.15% | [2] 2.15% | [3] -3.55% | [4] -0.05% | [5] 14.8% | [6] -9.65%
